Source: PubChem
APEX1 inh – inhibitors of human APE1 endonuclease | recombinant APE1, TAMRA/BHQ-2 abasic DNA cleavage fluorescence | Potency, µM (titrated, usually from 65.8 µM), hits mostly inhibitors | 350,000 tested, 0.35% active | AID 2517; further: nearly all actives have a fitted effect of over 55% in size
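APE1 at 0.75 nM preincubated 15 min at room temperature with compound. Reaction then started with 50 nM double-stranded THF-abasic substrate labelled with TAMRA/BHQ-2, and 525/598 nm fluorescence read kinetically. Activity taken as third-minus-first read difference, normalized to DMSO and NSC13755 controls.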
TDP1 inh – blocks human tyrosyl-DNA phosphodiesterase 1. Q9NUW8. recombinant TDP1, AlphaScreen DNA substrate cleavage. Potency, µM (series often up to 130 µM), actives largely listed as inhibitors. 350,000 tested, 0.28% active. AID 485290; further: nearly all actives have a fitted effect of over 40% in size
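E. coli-derived human Tdp1, 1 nM final. Cpd preinc 15 min RT; substrate 15 nM final, 5 min RT; AS bead mix 10 ug/ml final, 10 min RT. Signal loss = tyrosine-FITC cleavage. No-enzyme wells = max signal.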
BLM helicase inh – blocks DNA unwinding by human BLM helicase; Potency, µM (titrated, usually from 56.1 µM), actives largely listed as inhibitors; 350,000 tested, 0.2% active; recombinant BLM DNA unwinding, fluorescence dequenching; further: nearly all actives have a fitted effect of over 35% in size
KDM4E inh – JMJD2E (human) inhibition. B2RXH2. JMJD2E catalytic domain, FDH-coupled NADH fluorescence (FDH is formaldehyde dehydrogenase). Potency, µM (doses to about 57.1 µM), usual class: inhibitors. 230,000 tested, 1.6% active. AID 2147; active means well fitted inhibition curve with a large enough effect, not every such curve was filed as active; inconclusive means small, poorly fitted or top-dose-only effect, or another doubt; inactive means no such curve, though single readings can be large or run the other way; further: nearly all actives have a fitted effect of over 50% in size
RECQ1 inh – inhibitors of human RECQ1 DNA helicase. P46063. RECQ1 DNA unwinding, red fluorescence kinetic read. Potency, µM (titrated, usually from 57.3 µM), actives largely listed as inhibitors. 240,000 tested, 0.54% active. AID 2549; further: nearly all actives have a fitted effect of over 30% in size
Target sequence (P46063 whole entry, looked up): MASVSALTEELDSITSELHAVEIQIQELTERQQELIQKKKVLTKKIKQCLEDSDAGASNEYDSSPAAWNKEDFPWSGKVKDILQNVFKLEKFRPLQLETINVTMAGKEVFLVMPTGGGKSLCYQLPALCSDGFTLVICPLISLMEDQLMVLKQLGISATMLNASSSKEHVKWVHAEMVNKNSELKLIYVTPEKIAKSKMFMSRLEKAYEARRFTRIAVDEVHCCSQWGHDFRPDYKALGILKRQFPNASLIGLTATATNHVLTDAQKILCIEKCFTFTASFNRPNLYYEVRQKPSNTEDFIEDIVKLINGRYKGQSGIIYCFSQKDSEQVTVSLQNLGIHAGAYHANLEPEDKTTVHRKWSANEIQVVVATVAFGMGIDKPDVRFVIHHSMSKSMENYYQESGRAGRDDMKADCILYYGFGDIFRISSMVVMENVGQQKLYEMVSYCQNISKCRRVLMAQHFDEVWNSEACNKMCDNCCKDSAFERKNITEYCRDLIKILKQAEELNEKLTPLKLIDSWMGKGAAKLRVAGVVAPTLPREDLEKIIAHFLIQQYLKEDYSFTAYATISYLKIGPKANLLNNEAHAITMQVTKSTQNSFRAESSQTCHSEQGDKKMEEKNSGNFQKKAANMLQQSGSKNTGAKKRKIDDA
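50 nM RECQ1T1 preincubated 15 min with compound in Tris pH 8.0 buffer with MgCl2, DTT, Tween-20 and 2.5 ug/ml poly(dI-dC); started with 200 nM TAMRA/BHQ-2 forked duplex and 2 mM ATP. Unwinding read as fluorescence (525/598 nm), two reads 2 h apart.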
L3MBTL1 inh – inhibitors of human L3MBTL1. AlphaScreen L3MBTL1–H3K9me1 peptide binding. Potency, µM (top dose mostly 57.1 µM), hits mostly inhibitors. 230,000 tested, 0.66% active. AID 485360; further: nearly all actives have a fitted effect of over 60% in size
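L3MBTL1 (50 nM) pre-complexed 30 min with biotinylated H3(1-15)K9me1 peptide (75 nM), then compounds added for 30 min at room temperature; AlphaScreen streptavidin donor/nickel chelate acceptor beads (10 ug/mL final) read after 30 min dark incubation.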
Numbers stand for hits; [ ] = dose if it differs, or a comment. Shown is part of a subset that was picked to be rich in hits. Unless noted, the call rests on the fitted dose curve; in most records, active means well fitted curve in the direction sought with a large enough effect; inconclusive means small, poorly fitted or top-dose-only effect, or another doubt; inactive means no such curve, though single readings can be large; an effect the other way counts as inactive or inconclusive.

How did COc1ccc(CCN2C(=O)C3C4CC(C5C(C(N)=O)=NOC45)C3C2=O)cc1OC (centres undefined) do in these assays?
APEX1 inh: inconclusive; TDP1 inh: 12.6µM; BLM helicase inh: inactive; KDM4E inh: inactive; RECQ1 inh: inactive

How did O=[N+]([O-])c1cccc(N/N=C/c2cccc(O)c2O)c1 do in these assays?
APEX1 inh: inactive; TDP1 inh: inactive; BLM helicase inh: inactive; KDM4E inh: 14µM; RECQ1 inh: inactive; L3MBTL1 inh: inconclusive

What do the screens show for `Cc1cc2c(s1)c1cnn(Cc3ccc(S(C)(=O)=O)cc3)c(=O)c1n2C`?
TDP1 inh: inactive

Results for CC1(OC(=O)CCc2ccccc2)C(=O)C=C2C=C(c3ccc(C#N)cc3)N(CC3CC3)C=C2C1=O (centres undefined) ?
APEX1 inh: inactive[12.4 µM]; TDP1 inh: inactive[12.3 µM]; BLM helicase inh: inactive[12.4 µM]; KDM4E inh: inconclusive; RECQ1 inh: inactive[11.5 µM]

What do the screens show for `C[n+]1cccc2cccc([O-])c21`?
APEX1 inh: inactive; TDP1 inh: 40µM; BLM helicase inh: 25µM; KDM4E inh: 16µM; RECQ1 inh: inconclusive; L3MBTL1 inh: 28µM

What do the screens show for `N#CC(C#N)=Cc1ccc(NC(=O)c2ccc(Br)cc2)cc1`?
APEX1 inh: inactive; BLM helicase inh: inactive; KDM4E inh: 20µM; RECQ1 inh: inactive

How did CN(C)c1ccc(NC2=C([N+](=O)[O-])CS(=O)(=O)C2)cc1 do in these assays?
APEX1 inh: inactive; TDP1 inh: inactive; BLM helicase inh: inactive; KDM4E inh: inactive; RECQ1 inh: 20µM

What do the screens show for `COc1cc(OC)cc(C(=O)Oc2c(CN3CCOCC3)cc(Cl)c3cccnc23)c1`?
APEX1 inh: inactive; TDP1 inh: inactive; BLM helicase inh: inactive; KDM4E inh: inactive; RECQ1 inh: inactive; L3MBTL1 inh: 25µM

What do the screens show for `CCOC(=O)c1nn(-c2ccccc2)c(=O)cc1OCC(=O)Nc1cccc(OC)c1`?
APEX1 inh: inactive; TDP1 inh: inactive; L3MBTL1 inh: inactive

What do the screens show for `Nc1nc(Cl)nc2c1ncn2[C@@H]1O[C@H](COP(=O)(O)OP(=O)(O)OP(=O)(O)O)[C@H](O)[C@H]1O`?
APEX1 inh: inactive; KDM4E inh: inactive; RECQ1 inh: inactive

What do the screens show for `CC(=C\c1ccco1)/C=C1/SC(=S)N(CC(=O)O)C1=O`?
APEX1 inh: inactive; BLM helicase inh: inactive; KDM4E inh: inactive; RECQ1 inh: inactive; L3MBTL1 inh: 40µM

How did CN(C)CC/C=C1/c2ccccc2CSc2ccccc21 do in these assays?
APEX1 inh: inactive

How did O.O.O.O.O.O.O.O=S(=O)([O-])[O-].[Co+2] do in these assays?
APEX1 inh: inconclusive; TDP1 inh: inactive; BLM helicase inh: 8.9µM; RECQ1 inh: 16µM

How did O=C(O)c1cccc(-c2nc(-c3ccccc3C(F)(F)F)no2)c1 do in these assays?
APEX1 inh: inactive

Results for O=C(C[n+]1ccccc1)c1ccc(NC(=O)c2ccccc2)cc1 ?
APEX1 inh: inactive; TDP1 inh: inactive; BLM helicase inh: inactive; KDM4E inh: inactive; RECQ1 inh: inactive; L3MBTL1 inh: inactive

What do the screens show for `O=S(=O)(c1cc(O)ccc1O)c1cccc2c(S(=O)(=O)c3cc(O)ccc3O)cccc12`?
APEX1 inh: 2.1µM; L3MBTL1 inh: 3.2µM

What do the screens show for `CC1=CC(=Nc2c(C)n(C)n(-c3ccccc3)c2=O)C=CC1=O`?
APEX1 inh: inactive; BLM helicase inh: inactive; KDM4E inh: 1.8µM; RECQ1 inh: inactive; L3MBTL1 inh: inactive

What do the screens show for `CCCCC1=CC2=C(c3ccco3)C(=O)C(C)(OC(=O)c3ccc(OC)cc3)C(=O)C2=CN1CCOC` (centres undefined)?
APEX1 inh: inactive[12.4 µM]; TDP1 inh: inactive[12.3 µM]; BLM helicase inh: inactive[12.4 µM]; KDM4E inh: inactive[11.4 µM]; RECQ1 inh: inactive[11.5 µM]

What do the screens show for `O=C(Nc1cccc(Cl)c1)OCCOc1ccccc1`?
APEX1 inh: inactive; BLM helicase inh: inactive; L3MBTL1 inh: inactive

Results for O=C(/C=C/c1ccccc1)NC(=S)NNC(=O)c1cnccn1 ?
APEX1 inh: inactive; TDP1 inh: inactive; BLM helicase inh: inactive; KDM4E inh: 8.91µM; RECQ1 inh: inactive

Results for C=CCNC(=O)c1cc([N+](=O)[O-])cc2c(=O)[nH]c(Nc3ccc(Cl)c(Cl)c3)nc12 ?
APEX1 inh: 7.9µM; TDP1 inh: inactive; BLM helicase inh: inactive; KDM4E inh: inactive; RECQ1 inh: 7.1µM

How did CCCCOc1cc(C(=O)NCCN(CC)CC)c2ccccc2n1 do in these assays?
APEX1 inh: inactive; TDP1 inh: inactive; BLM helicase inh: inactive; KDM4E inh: 31.6µM; RECQ1 inh: inactive; L3MBTL1 inh: inactive

How did CC1(C)OC2OC(C(=O)N/N=C/c3cc(Br)ccc3O)C3OC(C)(C)OC3C2O1 (centres undefined) do in these assays?
APEX1 inh: inactive; TDP1 inh: inactive; BLM helicase inh: inactive; KDM4E inh: 28µM; RECQ1 inh: inactive; L3MBTL1 inh: inactive

How did COc1cc(/C=C(\C#N)C(=O)NCCc2ccccc2)cc(OC)c1O do in these assays?
APEX1 inh: inactive; TDP1 inh: inactive; BLM helicase inh: inactive; KDM4E inh: inactive; RECQ1 inh: inactive

Results for CO/N=C(/C(=O)NC1C(=O)N2C(C(=O)O)=C(COC(N)=O)CSC12)c1ccco1 (centres undefined) ?
APEX1 inh: inconclusive; TDP1 inh: 22µM; BLM helicase inh: inactive; KDM4E inh: inactive; RECQ1 inh: inactive

How did Cn1c(/N=C/c2c(O)ccc3ccccc23)nc2ccccc21 do in these assays?
APEX1 inh: inactive; TDP1 inh: inactive; BLM helicase inh: inactive; KDM4E inh: inactive; RECQ1 inh: inactive; L3MBTL1 inh: 35µM

What do the screens show for `CN(Cc1cc([N+](=O)[O-])c2cccnc2c1O)C1CCCCC1`?
APEX1 inh: inactive; TDP1 inh: inactive; BLM helicase inh: inactive; KDM4E inh: inconclusive; RECQ1 inh: inactive; L3MBTL1 inh: inactive

Results for CC(=O)NC(c1ccccc1)c1cc(Cl)c2cccnc2c1O (centres undefined) ?
APEX1 inh: inactive; TDP1 inh: inactive; BLM helicase inh: inactive; L3MBTL1 inh: inactive

What do the screens show for `N#Cc1c(N)n(CCNC(=O)c2ccccc2)c2nc3ccccc3nc12`?
APEX1 inh: inactive; TDP1 inh: inactive; BLM helicase inh: inactive; KDM4E inh: inconclusive; RECQ1 inh: inactive; L3MBTL1 inh: inactive

What do the screens show for `COc1ccc(C2=Nn3c(nnc3-c3ccccc3C(F)(F)F)SC2)cc1O[C@H]1CCOC1`?
APEX1 inh: inactive

What do the screens show for `Cc1ccc(-c2no[n+]([O-])c2C#N)cc1`?
APEX1 inh: inactive

Results for C=CCCC/C=C(/C)C(OCc1ccc(OC)cc1)C(CC/C=C(\C)C(N)=O)OC (centres undefined) ?
APEX1 inh: inactive[12.4 µM]; TDP1 inh: inactive[21 µM]; BLM helicase inh: inactive[12.4 µM]; RECQ1 inh: inactive[11.5 µM]

Results for Cn1c(=O)c(/C=C/c2ccc(F)cc2)nc2ccccc21 ?
APEX1 inh: inactive; BLM helicase inh: inactive; KDM4E inh: inconclusive; RECQ1 inh: inactive; L3MBTL1 inh: inactive
